Measured potencies and affinities stand elsewhere. Activity calls are given as the source filed them.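 How the source made its calls: active means signal-lowering compounds whose fitted half-maximal concentration is at or below twice the top tested dose in every run; inconclusive means runs disagree, flat 30 to 70% inhibition, or poor curve fit; inactive means the rest.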

For the experiment, the target named is Protein S100-A4 (Homo sapiens) (UniProt P26447). Nature of the experiment: S100A4-myosin IIA binding inhibitor potency, dose response, biochemical, fluorescence polarization, cherry-picked hits (AID 687001). To be noted: FP, S100A4/TAMRA-myosin IIA peptide binding; series mostly up to 11 µM. (In general: Polarisation of emitted light reports the rotation of a fluorescent probe.)
Sequence of Protein S100-A4 (Homo sapiens) (P26447 whole entry, looked up): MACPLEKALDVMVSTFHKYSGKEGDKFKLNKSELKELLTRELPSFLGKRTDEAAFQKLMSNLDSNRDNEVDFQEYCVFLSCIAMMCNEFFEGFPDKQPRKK
Turning to `CC(C)C[C@H]1CN(CCCC[C@@H]2CNC(=O)C(=O)N2Cc2ccccc2)C(=O)C(=O)N1Cc1ccccc1`, the compound was classed as inactive.

On to `Cc1ccccc1S(=O)(=O)N(C)C[C@@H]1OCc2cnnn2CCCC(=O)N([C@@H](C)CO)C[C@H]1C`, for which the compound was called inactive.

For `CC(C)NC(=O)N1[C@@H](CO)[C@@H](c2ccccc2)C12CN(C(=O)Cc1cccnc1)C2`, the outcome was inactive.

For the compound `Cc1ccc(S(=O)(=O)NCC[C@@H]2CC[C@H](NC(=O)Nc3cccc(F)c3)[C@@H](CO)O2)cc1`, the call was inactive.

Turning to `CCCCCn1c(C)c(CC(=O)Nc2ccc(Oc3cccnc3)c(C)c2)c2ccccc21`, the compound was classed as inactive.

Regarding `COc1ccc(C#Cc2ccc([C@@H]3[C@@H](CO)N4CCCCN(C(=O)Nc5ccc(F)cc5)C[C@@H]34)cc2)cc1`, the result was inactive.

As to `COC(=O)Cc1c(C)nc(SCc2ccccc2)[nH]c1=O`, the compound was called inactive.

On to `CCNC(=O)[C@H]1[C@H](CO)[C@H]2Cn3c(ccc(-c4ccc(F)cc4)c3=O)[C@@H]1N2C`, for which the compound was called inactive.

As to `CCCc1cc(=O)[nH]c(SCC(=O)N2CCc3ccccc32)n1`, the call was inactive.

For the compound `CC(NC(=O)Nc1ccc(F)cc1)c1ccc2c(c1)OCO2` (stereo not drawn), the compound was called inactive.

With `CC(C)[C@H](NC(=O)N1CCn2c1nc1ccccc12)C(=O)NCc1ccccc1Cl`, the call was inactive.

With `O=C(Cc1ccncc1)NCC[C@@H]1CC[C@@H](NC(=O)C2CCOCC2)[C@@H](CO)O1`, the compound was called inactive.

Consider `O=[N+]([O-])c1ccccc1CN1CCN(S(=O)(=O)Cc2ccccc2)CC1`, for which the compound was called inactive.

On to `O=C(Nc1ccccc1F)N[C@H]1CC[C@H](CCNC(=O)C2CCCCC2)O[C@H]1CO`, for which the outcome was inactive.

On to `CC(=O)N1CC(C)Oc2ccc(S(=O)(=O)NC(CC(=O)O)c3ccccc3)cc21` (stereo not drawn), for which the result was inactive.

With `COc1ccc(C2SCCN2S(=O)(=O)c2ccc(F)cc2)cc1OC` (stereo not drawn), the result was inactive.

With `COc1ccc(NC(=O)N(C)C[C@@H]2Oc3ncc(C#CC(C)(C)O)cc3C(=O)N([C@H](C)CO)C[C@@H]2C)cc1`, the result was inactive.

As to `CCOC(=O)C1(C)CCN1C(=O)c1csnn1` (stereo not drawn), the result was inactive.

Regarding `O=C(NCc1cc([N+](=O)[O-])ccc1O)c1cccnc1Sc1ccccc1`, the call was inactive.

As for `CCC(Sc1nc2ccncc2[nH]1)C(=O)Nc1ccc(C)c(Cl)c1` (stereo not drawn), the result was inactive.

Regarding `C/C=C/c1ccc([C@H]2[C@@H](CO)N(C(=O)Nc3ccccc3F)[C@H]2C#N)cc1`, the call was inactive.

With `CCOc1ccc(C2C(C(=O)c3ccco3)=C(O)C(=O)N2CCN2CCOCC2)cc1OCC` (stereo not drawn), the compound was classed as inactive.

On to `CO[C@H]1CC[C@H]2CCOc3c(C#N)cccc3C(=O)N(C)C[C@H](c3ccccc3)CC(=O)N(C)C[C@H]1O2`, for which the outcome was inactive.

As for `CSCCC(NC(=O)c1ccccc1Cl)C(=O)NCC(c1cccs1)N(C)C` (stereo not drawn), the outcome was inactive.

For the compound `O=C(c1ccc2c(c1)OCO2)N1CC(=O)N2[C@@H](CO)[C@H](c3ccc(C#Cc4ccccc4)cc3)[C@@H]2C1`, the result was inactive.

`CC1CC(C)CN(CCCNC(=O)c2cc3c(s2)-c2ccccc2OC3)C1` (stereo not drawn): the compound was called inactive.

As for `C[C@@H]1CCCCO[C@H](CN(C)S(=O)(=O)c2cccs2)[C@@H](C)CN([C@@H](C)CO)C(=O)c2cc(NS(=O)(=O)c3cccs3)ccc2O1`, the result was inactive.

Take `C[C@@H]1CN([C@H](C)CO)C(=O)Cc2cc(NC(=O)CCN3CCOCC3)ccc2O[C@H]1CN(C)Cc1ccc2c(c1)OCO2`: the call was inactive.

As to `Cc1cc(C(=O)Nc2ccncc2)c2ccccc2n1`, the result was inactive.

Take `COc1ccc(NC(=O)N(C)C[C@H]2OCCCC[C@@H](C)Oc3ccc(NC(=O)NC4CCCCC4)cc3C(=O)N([C@H](C)CO)C[C@@H]2C)cc1`: the compound was classed as inactive.

As to `COCc1cc(=O)[nH]c(SCC(=O)N2CCOCC2)n1`, the result was inactive.

In the case of `CCCNC(=O)N1[C@@H]2c3ccc(-c4ccccc4OC)c(=O)n3C[C@@H]2[C@@H](CO)[C@@H]1C(=O)NC1CCC1`, the call was inactive.

Consider `O=C(C1CCCC1)N1CCCCN2[C@H](CO)[C@@H](c3ccc(C#CC4(O)CCCC4)cc3)[C@H]2C1`, for which the result was inactive.

As to `C[C@H](CO)N1C[C@H](C)[C@@H](CN(C)Cc2cccc(F)c2)Oc2ncc(C#C[C@@H](C)O)cc2C1=O`, the outcome was inactive.

Consider `Cc1ccc(S(=O)(=O)Nc2ccccc2F)cc1C(=O)OC(C)C(=O)N1CCOCC1` (stereo not drawn), for which the compound was called inactive.

As for `CCOC(=O)c1c(S(=O)(=O)N2CCCC(C(=O)Nc3ccc(C)cn3)C2)c(C)n(C)c1C` (stereo not drawn), the compound was classed as inactive.

Regarding `COc1ccccc1NC(=O)N1CCCCN2[C@H](C1)[C@@H](c1ccc(C#CC3CC3)cc1)[C@@H]2CO`, the outcome was inactive.

Take `CCCn1cnc2c(oc3ccccc32)c1=O`: the outcome was inactive.

Values taken from PubChem BioAssay AID687001 (Broad Institute, 2013).
